Data as given in ChEMBL document CHEMBL3988442, “University of Dundee, Small-Polar-MMV Screening Library” (2021).
Out of some 48,000 compounds screened, about 13,000 (27%) showed an effect of 50% or more. Some of the results follow.

The molecules below were run on Wolbachia pipientis (assay: Anti-Wolbachia Cell-Based Screen). Settings: 5 µM.
Type: functional
Set-up: scale not given: in the data most compounds retested in dose-response had high values

| Compound | Percent Effect [%] |
| --- | --- |
| O=C(CCc1ccccc1)C1CCCN(C(=O)c2ncc(F)cc2F)C1 (stereo not drawn) | -13.78 |
| O=C(NC1CCCC1)c1cc2c(s1)CCN2C(=O)c1ccccc1 | 94.77 |
| CCN1C(=O)CCC12CCN(S(=O)(=O)c1ccccc1)CC2 | -5.531 |
| CSc1ccc(NC(=O)NCc2nncn2C2CC2)cc1F | 6.164 |
| CCCc1noc(CCC(=O)N2CCCC2c2ccsc2)n1 (stereo not drawn) | 2.757 |
| COc1ccc(C(=O)C2CCCN(c3cc(N)ncn3)C2)c(C)c1 (stereo not drawn) | -12.01 |
| N#Cc1cccc(OCCCN2CCN(C(=O)c3ccoc3)CC2)c1 | -11.27 |
| Cc1ccccc1N1CCN(C(=O)c2cccnc2-n2cncn2)CC1 | 25.7 |
| CCc1ccc(CNC(=O)N2CCN(Cc3cc(C)no3)CC2)s1 | 7.686 |
| Cc1cccc(C)c1OC1CN(Cc2cnc(N3CCOCC3)nc2)C1 | -7.257 |
| CCN1CC(C(=O)N2CCC(Oc3ccccc3C)CC2)CC1=O (stereo not drawn) | -3.691 |
| O=C(CCOc1ccccc1F)N1CCCCC1Cn1cccn1 (stereo not drawn) | 114.4 |
| O=C(NCC1CC1)[C@@H]1CC[C@@H]2[C@@H](CCN2Cc2ccc(F)c(F)c2)O1.O=C(O)C(F)(F)F | 110.1 |
| O=C(CNCc1ccccc1Cn1cccn1)Nc1cnccn1 | 109.9 |
| CCn1cc2c(n1)C(COCC1CC1)CN(c1ccc(C)nn1)C2 (stereo not drawn) | 10.52 |
| N#CC1CCCN(c2ncnc3c2CCN(Cc2ccccc2)CC3)C1 (stereo not drawn) | 115 |
| COCC(C)NC(=O)N(C)Cc1cc(C)on1 (stereo not drawn) | -2.25 |
| CN(CC(=O)N(C)C1CC1)C1CCN(c2ccc(Cl)cc2)CC1 | -1.318 |
| CC(C)n1cc(C(=O)NCC(CO)Cc2cccs2)cn1 (stereo not drawn) | 100.7 |
| CSCC(=O)N1CCc2[nH]nc(-c3ccc4c(c3)OCO4)c2C1 | -14.59 |
| O=C(c1ccno1)N1CCOC[C@H](Oc2ccccc2)C1 | -14.73 |
| CN(C)CCN(C)c1cc(N2CCN(c3ccccn3)CC2)ncn1 | 127.7 |
| COC(=O)N1CCN(CCCc2nnnn2-c2ccccc2)CC1 | -41.56 |
| Cc1nc(-c2ccsc2)ccc1C(=O)NCCC(=O)N1CCCC1 | 0.2112 |
| COc1ccccc1CN1CC[C@]2(C[C@@H](OCC(=O)N(C)C)CO2)C1.O=C(O)C(F)(F)F | -8.079 |
| N#Cc1ccnc(N2CCN(CC(O)c3ccc(F)c(F)c3)CC2)c1 (stereo not drawn) | -18.53 |
| O=C(O)c1ccc2c(CN3CCOCC3)c[nH]c2c1 | 6.765 |

| Compound | Percent Effect [%] |
| --- | --- |
| CC(=O)N(Cc1ncc(C)o1)C1CCN(Cc2sc(C)nc2C)C1 (stereo not drawn) | 115.4 |
| CCOCc1cnc2n1CCN(C(=O)c1ccccc1)C2C (stereo not drawn) | 105.6 |
| O=C(NCC1(O)CCSCC1)c1nccc2ccccc12 | -4.929 |
| CC(C)(C)c1n[nH]cc1CNC1CCC(O)CC1 (stereo not drawn) | 81.49 |
| O=C(NCCNS(=O)(=O)c1ccc2c(c1)CCC2)c1ccccc1 | 4.416 |
| CC(O)CN1CCN(C(=O)c2ccc3c(c2)COC3)CC1 (stereo not drawn) | -5.873 |
| Cc1cc(C(=O)Nc2ccnc(OC3CCOC3)c2)c(C)o1 (stereo not drawn) | -9.731 |
| CCOCC(=O)N1C[C@H]2CCC[C@@]2(COC)C1 | 105.6 |
| CC(Cc1ccco1)NC(=O)CCn1cccn1 (stereo not drawn) | -2.22 |
| Cc1cc(N(C)C)nc(C2COCCN2Cc2cc(C)on2)n1 (stereo not drawn) | 106.1 |
| O=C(NCC1(O)COCCN(Cc2cccc(O)c2)C1)c1cscn1 (stereo not drawn) | 117.5 |
| O=C1NCCN1C1CCN(Cc2coc(-c3ccccc3)n2)CC1 | 93.32 |
| O=C(Cc1csc(-c2ccccc2F)n1)NCc1cccc(C(=O)O)c1 | 94.98 |
| CCOC1CCCN(C(=O)c2ccccc2NCc2cccnc2)C1 (stereo not drawn) | 55.92 |
| Cc1nc(C)c(C(=O)NCCNC(=O)Cc2ccccc2)s1 | 4.586 |
| COC(=O)Cc1cccc(NC(=O)Cc2cc(C)[nH]n2)c1 | 1.53 |
| Cc1nc(C2CCCN2C(=O)CCCOc2ccccc2C)no1 (stereo not drawn) | 3.026 |
| COC(=O)NCC(=O)N1CCC(c2nc3cc(F)ccc3[nH]2)CC1 | -27.28 |
| Cc1cnn(CC2CN(CC(=O)NCc3ccccn3)CCO2)c1 (stereo not drawn) | -0.3283 |
| CCOc1ccc(Cl)cc1C(C(=O)O)N1CCCC1 (stereo not drawn) | -26.77 |
| CCCc1cncnc1N1CCC(NCc2ccncc2)CC1 | 5.564 |
| c1ccc2oc(NC3CCCN(Cc4noc(C5CC5)n4)C3)nc2c1 (stereo not drawn) | 2.188 |
| COc1ccccc1C(C)Nc1ncc(C(N)=O)cc1Cl (stereo not drawn) | 2.47 |
| CCNc1ncc(C(=O)Nc2nnc(N3CCCCC3)[nH]2)s1 | 22.13 |
| CC(=O)c1cccc(C(=O)N2C[C@@H](CN3CCCCCC3)[C@@H](CO)C2)c1 | -7.849 |
| O=C(Nc1nncs1)N(Cc1cccc(O)c1)C1CC1 | -1.611 |
